According to PubChem BioAssay (NCATS):
Values joined by “and” are separate entries in the source; they are usually repeats but may differ in a detail not shown here. Equal values may be shown once. Records with an inconclusive call do not appear. A call without a number means that no potency is given here. Active and inactive are the calls of the source. Calls follow the shape of the dose curve; as a rule, active = well fitted inhibition curve with a large enough effect; inconclusive = small, poorly fitted or top-dose-only effect; inactive = no such curve, though single readings can be large or run the other way.

Biological target: Furin (Homo sapiens) (UniProt P09958)
Test: Furin counterscreen qHTS for Zika virus inhibitors (AID 1347149); also: nearly all actives have a fitted effect of over 70% in size
Details: furin enzymatic counterscreen, fluorogenic substrate; series mostly up to 57.5 µM
How it was run: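 Fluorogenic cleavage of BOC-RVRR-AMC (2 microM final, Km ~15 µM) was monitored (ex 340, em 450 nm) at 37C after 15 min RT preincubation of 5 nM furin with compounds in HEPES pH 7.0 buffer with CaCl2 and Triton X-100. Percent inhibition was fitted to a 4-parameter Hill curve.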
Potency is read from the fitted curve at half-maximal effect.

Sequence of Furin (Homo sapiens) (P09958 whole entry, looked up): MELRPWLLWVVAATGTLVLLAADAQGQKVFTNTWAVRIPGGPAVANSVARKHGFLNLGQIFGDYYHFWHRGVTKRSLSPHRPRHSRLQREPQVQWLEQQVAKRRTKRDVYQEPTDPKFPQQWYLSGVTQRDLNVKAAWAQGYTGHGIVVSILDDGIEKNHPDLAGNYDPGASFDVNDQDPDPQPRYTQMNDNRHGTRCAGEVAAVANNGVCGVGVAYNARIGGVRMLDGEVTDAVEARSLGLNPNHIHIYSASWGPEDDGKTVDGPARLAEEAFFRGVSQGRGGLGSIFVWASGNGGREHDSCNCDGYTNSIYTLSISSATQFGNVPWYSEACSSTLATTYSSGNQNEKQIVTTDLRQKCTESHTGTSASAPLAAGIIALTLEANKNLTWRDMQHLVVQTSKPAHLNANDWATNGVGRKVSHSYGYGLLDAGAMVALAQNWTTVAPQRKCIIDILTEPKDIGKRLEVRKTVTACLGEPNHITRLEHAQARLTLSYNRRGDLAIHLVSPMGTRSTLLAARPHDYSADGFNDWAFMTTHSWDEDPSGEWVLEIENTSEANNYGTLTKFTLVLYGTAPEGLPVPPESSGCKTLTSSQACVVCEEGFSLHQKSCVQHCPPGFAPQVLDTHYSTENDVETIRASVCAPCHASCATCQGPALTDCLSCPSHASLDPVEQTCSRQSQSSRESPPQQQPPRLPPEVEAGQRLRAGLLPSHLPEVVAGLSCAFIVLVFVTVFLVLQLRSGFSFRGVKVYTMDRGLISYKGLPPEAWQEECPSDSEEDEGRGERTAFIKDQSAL

Structure (SMILES) | Potency
Cc1ccn(-c2ccc(-c3ncco3)cc2)c(=O)c1-c1ccc2nc(N)ncc2c1 | 21.5 µM (active)
O=C(O)c1c(Cl)c(Cl)c(Cl)c(Cl)c1-c1c2cc(I)c(=O)c(I)c-2oc2c(I)c(O)c(I)cc12 | inactive
CS(=O)c1ccc(-c2nc(-c3ccc(F)cc3)c(-c3ccncc3)[nH]2)cc1 (stereo not given) | 24.1 µM (active) and 21.5 µM (active)
Cc1cc(OCCCc2c(C(=O)O)n(Cc3cccnc3)c3c(-c4c(COc5ccc(N6CCN([S+](C)(=O)[O-])CC6)cc5)nn(C)c4C)cccc23)cc(C)c1Cl | 21.5 µM (active)
CC=CCC(C)C(O)C1C(=O)NC(CC)C(=O)N(C)CC(=O)N(C)C(CC(C)C)C(=O)NC(C(C)C)C(=O)N(C)C(CC(C)C)C(=O)NC(C)C(=O)NC(C)C(=O)N(C)C(CC(C)C)C(=O)N(C)C(CC(C)C)C(=O)N(C)C(C(C)C)C(=O)N1C (stereo not given) | 0.0152 µM (active)
CC1CCC(C(=O)N(c2cc(C#CC(C)(C)C)sc2C(=O)O)C2CCC(O)CC2)CC1 (stereo not given) | inactive
CC1(C)CCC(CN2CCN(c3ccc(C(=O)NS(=O)(=O)c4ccc(NCC5CCOCC5)c([N+](=O)[O-])c4)c(Oc4cnc5[nH]ccc5c4)c3)CC2)=C(c2ccc(Cl)cc2)C1 | inactive
C[C@H](NC(=O)C(=O)Nc1ccccc1C(C)(C)C)C(=O)N[C@@H](CC(=O)O)C(=O)COc1c(F)c(F)cc(F)c1F | inactive
CC(=O)Nc1ccc([C@H](C)C(=O)Nc2ncc(C(C)C)s2)cc1 | inactive
COc1ccc2cc(-c3nc(-c4ccc(S(C)=O)cc4)[nH]c3-c3ccncc3)ccc2c1 (stereo not given) | 3.83 µM (active)
NC(=O)c1cccc2[nH]c(-c3ccc([C@H]4CCCN4)cc3F)nc12 | 21.5 µM (active)
O=c1c(O)c(-c2ccc(O)cc2)oc2cc(O)cc(O)c12 | inactive
NC(=O)c1ccc2nc(-c3ccc(Oc4ccc(Cl)cc4)cc3)[nH]c2c1 | 34 µM (active)

System: Zika virus NS2B-NS3 protease (unlinked)
Test: Optimization of GU AMC qHTS for Zika virus inhibitors: Unlinked NS2B-NS3 protease assay (AID 1347151); also: nearly all actives have a fitted effect of over 80% in size
Details: recombinant ZIKV NS2B-NS3 protease, fluorogenic AMC substrate; series mostly up to 52.5 µM
How it was run: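 Noncovalent complex of NS2B hydrophilic domain and NS3 protease domain, 25 nM final, in 10 mM Tris-HCl pH 8.0, 0.01% Tween 20. AMC fluorescence change over 15 min at room temperature was fitted to a 4-parameter Hill equation.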

Structure (SMILES) | Potency
COC(=O)[C@@H]1[C@H]2C[C@H]3c4[nH]c5ccccc5c4CCN3C[C@@H]2CC[C@@H]1O | inactive
C[N+](C)(C)CCCCCC[N+](C)(C)C | inactive
Clc1ccc(Cn2c(CN3CCCC3)nc3ccccc32)cc1 | inactive
CCn1cc(C(=O)O)c(=O)c2ccc(C)nc21 | inactive
CC(C)(C)c1ccc(C(O)CCCN2CCC(C(O)(c3ccccc3)c3ccccc3)CC2)cc1 (stereo not given) | inactive
CC(=O)N[C@@H](CS)C(=O)O | inactive
CCN(CC)CCNC(=O)c1ccc(N)cc1 | inactive
CCN(CC)C(=O)c1ccc(O)c(OC)c1 | inactive
CN(C)CCC(c1ccccc1)c1ccccn1 (stereo not given) | inactive
O=C1NCC2(CCN(CCc3ccccc3)CC2)O1 | inactive
CCN(CC)CCOC(=O)c1ccc(N)cc1 | inactive
CC/C(=C(\c1ccccc1)c1ccc(OCCN(C)C)cc1)c1ccccc1 | inactive
CC(=O)c1ccc(S(=O)(=O)NC(=O)NC2CCCCC2)cc1 | inactive
CC=CCC(C)C(O)C1C(=O)NC(CC)C(=O)N(C)CC(=O)N(C)C(CC(C)C)C(=O)NC(C(C)C)C(=O)N(C)C(CC(C)C)C(=O)NC(C)C(=O)NC(C)C(=O)N(C)C(CC(C)C)C(=O)N(C)C(CC(C)C)C(=O)N(C)C(C(C)C)C(=O)N1C (stereo not given) | inactive
O=c1cc(-c2ccccc2)oc2cc(O)c(O)c(O)c12 | 2.71 µM (active)
Clc1ccc(C(c2ccc(Cl)cc2)n2cc[n+](CC(OCc3ccc(Cl)cc3Cl)c3ccc(Cl)cc3Cl)c2)cc1 (stereo not given) | inactive
COc1cccc(-c2cc(=O)c3ccccc3o2)c1N | inactive
C[C@H](NC(=O)C(=O)Nc1ccccc1C(C)(C)C)C(=O)N[C@@H](CC(=O)O)C(=O)COc1c(F)c(F)cc(F)c1F | inactive
O=c1c(-c2ccc(O)cc2)coc2cc(O)ccc12 | 29.9 µM (active)
CC(=O)Nc1ccc([C@H](C)C(=O)Nc2ncc(C(C)C)s2)cc1 | inactive
NCCS | inactive
O=C(NCCN1CCOCC1)c1ccc(Cl)cc1 | inactive
Cc1cccc(C)c1OCC(C)N (stereo not given) | inactive
CCCCC1C(=O)N(c2ccccc2)N(c2ccccc2)C1=O | inactive
O=C1NC(=O)C(c2ccccc2)(c2ccccc2)N1 | inactive
NC(N)=Nc1nc(CSCC/C(N)=N/S(N)(=O)=O)cs1 | inactive
COc1ccc(Cc2nccc3cc(OC)c(OC)cc23)cc1OC | inactive
